We go through 98 molecules from PubChem BioAssay AID588856 (National Center for Advancing Translational Sciences (NCATS), 2011).

About 3,100 (0.76%) of roughly 410,000 compounds were called active. A call without a number means that no potency is given here. Calls follow the shape of the dose curve; as a rule, active = well fitted cell-killing curve with a large enough effect; inactive = no such curve, though single readings can be large or run the other way. This excerpt belongs to a sample that is enriched for actives.
Potency is read from the fitted curve at half-maximal effect.

This assay can be described thus: qHTS for Inhibitors of TGF-b: Cytotox Counterscreen. To be noted: HepG2 CAGA-GFP viability, ATP luminescence, 18 h; series mostly up to 46.1 µM. Put shortly:
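HepG2 CAGA-GFP cells (1000/well, DMEM with 1% FBS) received compound, then TGF-beta at 500 pg/mL final, and were incubated 18 hours at 37 degrees C. Viability was read by CellTiter-Glo luminescence. Media-only wells were set as complete cell-killing and DMSO as no toxicity.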
On the technique in general: In qHTS, concentration-response curves come from the screen itself.
As to `CC1=C(C(=O)Nc2ccccc2)C(c2ccc(C)cc2)n2nc(SCc3ccccc3C)nc2N1` (stereo not drawn), the Potency result is “inactive”. Next, `Cc1oc(-c2ccccc2F)nc1CN1CCC(C(=O)NCCc2ccc(Cl)cc2)CC1`: “inactive”; `FC(F)(F)c1cc(Nc2nc3ccccc3c3nncn23)ccc1Cl`: “inactive”. To `CN(NC(=O)c1ccccc1F)c1nc(C(F)(F)F)nc2ccccc12` belongs “inactive”. Next, `COc1ccc(N2CCN(c3nc(-c4ccccc4F)nc4ccccc34)CC2)cc1`: “inactive”. Turning to `N#Cc1ccc[n+](CC(=O)c2ccc(O)c(O)c2)c1`, the Potency result is “inactive”.

With `COc1ccc(CCNC(=O)c2ccc(-n3c(C)cc4c3CCCC4)cc2)cc1OC`, the Potency result was “inactive”. On to `CCc1nnc(NC(=O)CCN(c2ccc(C)cc2)S(=O)(=O)c2ccccc2)s1`, for which the Potency entry was “inactive”.

`CCCCCCn1nnc2sc(-c3ccccc3)cc2c1=O`: the Potency result is “inactive”.

Turning to `COC(=O)c1cc(S(=O)(=O)N2CCN(c3cc(Cl)ccc3C)CC2)c[nH]1`, the Potency entry is “inactive”.

Consider `CCc1nc2c(OCc3ccc(Cl)cc3Cl)cccn2c1N(C)C(=O)C(C)C`, for which the Potency result is “inactive”. Consider `O=C(Nc1cccc2cccnc12)C(F)(F)F`, for which the Potency result was “inactive”. To `O=C(Nc1ccc(Br)cn1)c1ccc([N+](=O)[O-])o1` belongs 17.8 µM (active); to `COc1ccc(/C=C/C(=O)c2cc(Br)ccc(=O)c2O)cc1`, “inactive”.

With `CCOc1ccc(N(Cc2ccccc2)C(=O)c2nc(SCC)ncc2Cl)cc1`, the Potency result is “inactive”. To `COc1ccc(-c2nn(CC(=O)Nc3ccccc3F)c3c2cnc2ccc(F)cc23)cc1` belongs “inactive”. With `CCc1ccc(CNC(=O)c2cc3cc4ccc(OC)cc4nc3o2)cc1`, the Potency result is “inactive”.

Regarding `Cc1cc(C)c(NC(=O)Cn2c(SCC(=O)NCc3ccccc3)nc3ccccc32)c(C)c1`, the Potency result was “inactive”. Take `CCCCCCCCCCOC(=O)Cn1c(COc2cccc(OC)c2)[n+](C)c2ccccc21`: the Potency was 20 µM (active).

In the case of `CCc1ccc(NS(=O)(=O)c2ccc3[nH]cc(C(=O)NCCc4cccc(C)c4)c(=O)c3c2)cc1`, the Potency result was “inactive”. Consider `O=C(CCOc1ccccc1)N(Cc1cccnc1)c1nc2ccc(Cl)cc2s1`, for which the Potency result was “inactive”. To `COc1cc(/C=C/C(=O)OCC(=O)Nc2cccc(Oc3ccccc3)c2)ccc1O` belongs “inactive”. For `CCn1c(=O)c(=O)[nH]c2c(=O)oc3ccc(S(=O)(=O)Nc4ccc(OC)cc4)cc3c21`, the Potency result is “inactive”. Next, `O=C(/C(=C/c1cccc(Cl)c1)c1nc2ccccc2[nH]1)c1ccccc1`: 2.82 µM (active).

Take `O=C(Nc1ccccc1Cl)/C(Cl)=C(\Cl)S(=O)c1ccccc1` (stereo not drawn): the Potency was 3.55 µM (active).

As to `CCOc1ccc(N(Cc2ccccc2)C(=O)c2nc(S(C)(=O)=O)ncc2Cl)cc1`, the Potency was 3.55 µM (active).

As to `Cc1ccc(C(=O)N2CCc3cc(CNC(=O)c4ccc(Br)cc4)ccc32)cc1`, the Potency entry is “inactive”. For the molecule `COc1cc(OC)c(N(C)C(=O)c2cc3c(=O)oc4ccccc4c3s2)cc1Cl`, the Potency entry is “inactive”. For `CCOC(=O)C1CCCN(C(=O)c2ccc3c(c2)sc2nc(-c4ccc(CC)cc4)cn23)C1` (stereo not drawn), the Potency result is “inactive”.

On to `Cc1cc(C)cc(NS(=O)(=O)c2ccc(Oc3ncc(C(F)(F)F)cc3Cl)cc2)c1`, for which the Potency was 12.6 µM (active). Next, `CC1=C(C(=O)N2CCN(c3cccc(C(F)(F)F)c3)CC2)C2(CCCCC2)OC1=O`: “inactive”; `O=C(C[n+]1ccncc1)c1ccc2c(c1)CCCC2`: “inactive”; `COC(=O)c1ccc(NC(=O)c2cc(S(=O)(=O)N3CCC(C)CC3)cn2C)cc1`: “inactive”. To `CN(C)c1ccc(/C=C/c2sc3ccccc3[n+]2C)cc1` belongs “inactive”. Next, `CC1CCC2(CC1)N=C(c1ccccc1)C(=O)N2CC(=O)Nc1ccc(F)c(Cl)c1` (stereo not drawn): “inactive”.

With `CCC(=O)N1CCc2cc(S(=O)(=O)NC(C(=O)Nc3ccc(C(C)=O)cc3)C(C)C)ccc21` (stereo not drawn), the Potency result was “inactive”. To `O=c1c2cc(Br)ccc2nc(-c2cccc(Cl)c2)n1O` belongs 15.8 µM (active); to `COc1ccc(Cc2nc3ccc(C(=O)NCc4ccc(OC)cc4OC)cc3o2)cc1`, “inactive”; to `Cn1cc(C(=O)c2ccc(Cl)cc2Cl)cc1C(=O)NN`, “inactive”. To `COC(=O)c1scc(-c2ccccc2)c1S(=O)(=O)Nc1ccccc1` belongs “inactive”.

Consider `Cc1ccc(Oc2ccc3c(c2)C(=O)N(c2cccc4cccnc24)C3=O)cc1`, for which the Potency result is “inactive”. As to `Cc1cnc(NC(=O)c2ccccn2)s1`, the Potency is 5.01 µM (active). To `CCN(CC)S(=O)(=O)c1ccc(N2CCCC2)c(NC(=O)c2ccc([N+](=O)[O-])o2)c1` belongs “inactive”; to `Cc1cccc(Nc2nc(C)nc(N)c2S(=O)(=O)c2ccccc2)c1`, “inactive”. As for `O=C(NC1=CC(=O)c2ccccc2C1=O)c1ccccc1`, the Potency is 15.8 µM (active). Next, `COc1ccc(/C=C/c2ccccn2)cc1OC`: “inactive”; `COc1ccccc1CN1CCC(CNC(=O)c2cnn(-c3ccccc3Cl)c2C2CCN(C(=O)OC(C)(C)C)CC2)CC1`: “inactive”; `Cc1ccc2ccc3c(c2n1)NS(=O)(=O)c1ccccc1-3`: “inactive”. On to `CCn1c(SCC(=O)Nc2nc(C)cs2)nnc1C(C)NC(=O)c1ccccc1` (stereo not drawn), for which the Potency entry was “inactive”.

As to `O=C(Oc1ccc(-c2nc(-c3ccccn3)no2)cc1)c1ccccc1`, the Potency was 5.01 µM (active). With `COc1ccc(-n2nnc(-c3nsc(NC(=O)c4ccc(C)c(C)c4)n3)c2C)cc1Cl`, the Potency result was “inactive”. In the case of `Nc1ncnc2nnsc12`, the Potency entry is “inactive”.

For `NC(Cc1ccccc1)c1csc(Nc2cc(Oc3ccccc3)ncn2)n1` (stereo not drawn), the Potency is 31.6 µM (active).

Take `CCOC(=O)c1c(NC(=O)c2cc(-c3ccc(Cl)cc3)on2)sc2c1CCCC2`: the Potency entry is “inactive”. To `CN(C)c1cccc2ccccc12` belongs “inactive”; to `COC(=O)c1cc(NC(=O)c2cnc(SC)nc2-c2ccccc2)cc(C(=O)OC)c1`, “inactive”. Next, `CCOC(=O)c1c(SCC(=O)Nc2cccc(C)c2C)nc(=O)[nH]c1C`: “inactive”; `COC(=O)c1ccc(OCC(O)CN(CCO)CC(O)Cn2ccc3ccccc32)cc1` (stereo not drawn): “inactive”; `CCCn1c(SCC(=O)c2ccc3c(c2)OCCO3)nnc1C(C)C`: 10 µM (active).

`CCN(CC)c1nc(C#N)nc(OC)n1`: the Potency result is “inactive”. To `Cc1ccc(CS(=O)(=O)c2ncc(Cl)c(C(=O)Nc3nnc(C)s3)n2)cc1` belongs 15.8 µM (active); to `Cc1ccc(C)c(N2CCN(Cc3nnc(-c4ccccc4)o3)CC2)c1`, “inactive”.

For the molecule `C=C1CCN(Cc2ccc(OC)cc2)S(=O)(=O)c2ccccc21`, the Potency result was “inactive”. Next, `Cc1cc(O)ccc1-c1cc(C(=O)NCc2cc(C(F)(F)F)cc(C(F)(F)F)c2)[nH]n1`: 12.6 µM (active). Next, `CCCc1nc2scc(-c3ccc(C)cc3)c2c(=O)n1N`: “inactive”; `Cc1cccc(-c2nc(SCc3ccc(Br)cc3)n3[nH]c(=O)cc3n2)c1`: “inactive”; `CC(C)Cn1c(=O)c2ccccc2n2c(-c3cccc(Cl)c3)nnc12`: “inactive”. Next, `Cc1ccc2nc(NC(=O)c3nc(SCc4ccccc4F)ncc3Cl)sc2c1`: “inactive”. Regarding `CC(C)(C)c1ccc(C(=O)C[N+]2(C)CCCc3ccccc32)cc1` (stereo not drawn), the Potency entry was “inactive”. As for `COc1cccc(CC2(CO)CCN(Cc3cnc(-c4cccc(C)c4)nc3)CC2)c1`, the Potency result was “inactive”. Turning to `O=C(Nc1ccc2c(c1)OCCO2)C(c1ccc(F)cc1)N1CCCCC1` (stereo not drawn), the Potency result is “inactive”. To `CCOC(=O)c1c(NC(=O)c2ccc(S(=O)(=O)N3CCCC(C)C3)cc2)sc2c1CCN(C(C)C)C2` (stereo not drawn) belongs 10 µM (active); to `C/C=C/NNC(=O)Cc1ccc(OC)cc1`, “inactive”. `Cc1ccc(C)c(CNC(=O)c2cc3ccccn3n2)c1`: the Potency entry was “inactive”. `CC(=O)/C(=N\Nc1ccc(Cl)cc1Cl)Sc1cccc2cccnc12`: the Potency was 3.98 µM (active). To `Cc1cc[n+](C2CCCCC2)cc1` belongs “inactive”; to `CCCC(=O)Nc1cc2nn(-c3ccccc3)nc2cc1C`, “inactive”; to `O=C(CN1c2ccccc2S(=O)(=O)c2ccccc21)Nc1cccc(C(F)(F)F)c1`, “inactive”. To `O=C(NCCN1CCN(Cc2ccccc2)CC1)c1cc2c(=O)[nH]c3ccccc3c2s1` belongs “inactive”; to `COc1ccc(CN2CCC(=O)c3ccccc3S2(=O)=O)cc1`, “inactive”; to `COc1ccc(C2CC(c3cccc(OC)c3)=NN2c2ccc(S(N)(=O)=O)cc2)cc1` (stereo not drawn), “inactive”. To `Cc1ccc(C)c(N2CCN(CCCNC(=O)Nc3ccc(Cl)cc3)CC2)c1` belongs 10 µM (active); to `CC(=O)c1cc(CN2CCC(C(=O)Nc3cccc(-c4cscn4)c3)CC2)cs1`, “inactive”; to `O=[N+]([O-])c1ccc(/C=C/c2ccc3cccnc3c2)cc1`, “inactive”. Regarding `CCN(C(=O)Cn1c(=O)nc(-c2ccccc2)c2cc(Cl)ccc21)c1cccc(C)c1`, the Potency entry was “inactive”. For the molecule `Cc1ccccc1C(=O)Nc1sc2c(c1C(=O)N1CCC(C)CC1)CCCC2`, the Potency result was “inactive”. For the molecule `O=C(Nc1ccc([N+](=O)[O-])cc1)c1cnn2c1NC(=C1CC1)C=C2C(F)F`, the Potency entry is “inactive”. As to `COc1ccc(C(=O)NCC(=O)N/N=C/c2ccc([N+](=O)[O-])s2)cc1OC`, the Potency is 11.2 µM (active). To `O=C(Nc1ccc(S(=O)(=O)N2CCC(c3nc4ccccc4s3)CC2)cc1)c1ccccc1F` belongs “inactive”. Next, `O=C(CSc1nnc(-c2ccncc2)n1-c1ccccc1)Nc1ccc(Cl)c(Cl)c1`: “inactive”. Next, `Cc1nc2c(c(C)nn2-c2ccccc2)c(C)c1CCC(=O)NCCc1ccc(Cl)cc1`: “inactive”; `COc1ccc(NC(=O)Cn2c(=O)n(CCC(C)C)c(=O)c3cccnc32)cc1Cl`: “inactive”.

On to `Cc1ccc2c(c1)N(C(=O)CCC(=O)NCc1ccccc1F)CC(C)O2` (stereo not drawn), for which the Potency entry is “inactive”.

For the molecule `CSc1nnc(NC(=O)c2nc(S(=O)(=O)Cc3ccc(C)cc3)ncc2Cl)s1`, the Potency is 15.8 µM (active).

`COc1ccc(NC(=O)CCCN2C(=O)CCn3nc(-c4cn(C)c5ccccc45)cc32)cc1OC`: the Potency result was “inactive”. As to `COCCCn1c(=O)/c(=C/c2ccccc2OC(C)C)s/c1=C(\C#N)C(=O)Nc1ccc(C(=O)O)cc1`, the Potency was 12.6 µM (active). Regarding `COc1ccc(C(=O)COC(=O)C(O)c2ccccc2)c(OC)c1` (stereo not drawn), the Potency result is “inactive”. With `Cc1ccc(N(C)C(=O)C2CCN(S(=O)(=O)c3ccc4c(c3)CCCN4C(=O)C3CCC3)CC2)cc1`, the Potency result was “inactive”.
